The text below walks through data of ChEMBL document CHEMBL4513216, “Probing the Open Global Health Chemical Diversity Library for Multistage-Active Starting Points for Next-Generation Antimalarials” (ACS Infect Dis, 2020).

Hit rate of the full screen: of about 69,000 compounds, about 8,600 (12%) showed an effect of 50% or more. The full list was thinned out, with strong results kept by preference.

The test system of the assay is Plasmodium berghei. In words: Screen against P. berghei liver stage (PbLuc), transformed with Luciferase, at 10uM. Type of assay: functional, HepG2. The note with it: tested at 10 uM.
With `Cc1ccccc1NC(=O)NCC(C)(O)c1cccs1` (stereo not drawn), the INHIBITION was found to be 48.8%.
As to `CN(C)CCN(C)c1ccc(-c2nc(COc3ccccc3)no2)cn1`, the INHIBITION came out at 41.3%.
For `Cc1ccc(-n2nnc(C(=O)O)c2C)c(C)c1`, the INHIBITION was determined as 14.2%.
Take `CC(C)CN1CCC(NC(=O)c2ccc(F)cc2I)CC1`: the INHIBITION is on record as 50.1%.
With `Cc1noc(C)c1-c1cncc(C2CCCN2Cc2cncnc2)n1` (stereo not drawn) the figure was 22.2%.
For the compound `O=C(CC1CC1)N1C[C@@H]2CCN(c3cnccn3)C[C@@H]2C1`, the INHIBITION stood at 15.7%.
For `C=C(C)COc1cccc(CNCCc2c[nH]cn2)c1`, the INHIBITION came out at 29.1%.
The figure for `O=C(c1ccco1)N1CCCC2(CN(Cc3ccc(F)cc3)CCO2)C1` (stereo not drawn) is -1.83%; for `O=S(=O)(NCc1ccccc1)N(Cc1ccccn1)CC1CCCO1` (stereo not drawn) it is -1.91%.
`CCn1ccnc1CN1CCN(CCOc2ccc(C#N)cc2)CC1`: the INHIBITION was 52.3%.
With `Cn1cc(Cl)c(C(=O)N2CCc3nc4sccc4c(=O)n3CC2)n1` the figure was -9.32%.
Regarding `CC(C)Cn1cc(NC(=O)N2CCCC2)cn1`, the INHIBITION turned out to be -37.8%.
The figure for `O=C(NCc1ccc(Cl)s1)c1cc(CN2CCCC(O)C2)on1` (stereo not drawn) is 49.9%.
Take `Clc1ccc(CNc2ccc(Cl)cn2)cc1`: the INHIBITION worked out at -151%.
With `Cc1ccc(N2CCC(C(O)c3cccs3)CC2)nn1` (stereo not drawn) the figure was 56.3%; with `O=C1CN(Cc2ccc3ccccc3n2)CCN1C1CCCC1`, 36%; with `O=C(CCc1ccsc1)NCC1CCN(c2ccccc2)C1` (stereo not drawn), 2.74%.
For `CC(=O)N1Cc2ccccc2CC1C(=O)Nc1cc(C)ccn1` (stereo not drawn), the INHIBITION worked out at 56.5%.
The figure for `O=C(CN1CCc2cncnc2C1)NC(C1CC1)C1CC1` is 57%; for `COc1cnc(N2C[C@@H](CN3CCOCC3)[C@@H](CO)C2)nc1` it is -35%.
For `CC(C)N1CC2(CCCN(c3ccnc4ccccc34)C2)CCC1=O` (stereo not drawn), the INHIBITION stood at 65.1%.
With `CC(C)c1noc(CN2CCC(C3CCCCCN3S(C)(=O)=O)CC2)n1` (stereo not drawn) the figure was 34%; with `CCC(C)NC(=O)CCc1ccc(OCC(F)(F)F)c(OC)c1` (stereo not drawn), 31.9%.
With `CC[C@@H]1N(Cc2ccc(OC)cc2)CCC[C@]12CCC(=O)N2CCOC` the figure was -5.31%; with `CN(C)c1nc2c(c(N(C)Cc3n[nH]c4c3CCCCC4)n1)CCNC2`, 26.8%.
The figure for `CCn1cnnc1CNC(=O)N1CCOC(c2ccccc2Cl)C1` (stereo not drawn) is 17.5%.
`O=C(NCc1cccnc1-n1cncn1)c1ccncc1`: the INHIBITION turned out to be 51.2%.
As for `CCCc1noc(C(C)N2CC(n3cccn3)C2)n1` (stereo not drawn), the INHIBITION is 8.77%.
For `Cc1nc2cc(O)nn2c(C)c1CCC(=O)N(C)Cc1ccccc1`, the INHIBITION is on record as -24.8%.
`Cc1c(C(=O)N2CCN(C)[C@@H]3CS(=O)(=O)C[C@@H]32)[nH]c2ccc(F)cc12`: the INHIBITION is 43%.
With `CC(=O)N1CCc2c(nc(N(C)C)nc2NCCCn2ccnc2)C1` the figure was 18.4%; with `CN(CCOc1cccc(CNS(C)(=O)=O)c1)C1CCOCC1`, 39.5%; with `CCCC(C)CS(=O)(=O)NCc1cccnc1N(C)C` (stereo not drawn), -33.9%.
With `COc1ccccc1C(C)(C)NC(=O)c1ccc(F)c(NC(C)=O)c1`, the INHIBITION is reported as -47%.
The figure for `CCS(=O)(=O)N1CC[C@@H]2[C@H]1CCC(=O)N2CCOC` is 24.9%; for `CC(c1ccccc1F)N(CC(N)=O)C1CC1` (stereo not drawn) it is 72.1%; for `CCOCC(=O)NC(C)c1cc(C)ccc1C` (stereo not drawn) it is 30.5%.
The figure for `CCOc1cc(NC(=O)N2CCOC3(CCC3)C2)ccc1C` is 2.45%; for `CCN1C[C@H]2C3(CCN(S(C)(=O)=O)CC3)CC[C@@]2(C(=O)N(C)C)C1` it is 44.8%.
Consider `COc1ccc(OCCNCc2c(C)nn(C)c2N(C)C)cc1`, for which the INHIBITION is -7.1%.
With `CCN1CCN(C(=O)c2ccc(=O)n(C)c2)c2ccccc21` the figure was 44.1%; with `Cn1ccnc1C(=O)NCc1cnc2n1CCN(CC1CC1)CC2`, -24.1%; with `CCN1CCOC(CNCc2cccc(OCc3ccccn3)c2)C1` (stereo not drawn), -62.8%.
On to `O=C(NCC1CCCO1)c1c(-n2cnnn2)sc2c1CCC2` (stereo not drawn), for which the INHIBITION is reported as -1.58%.
As for `O=C1NCCN1CCNCC1(O)CCCN(CCC2CCCCC2)C1=O` (stereo not drawn), the INHIBITION is -48.7%.
As for `Cc1occc1C(=O)NCc1cccnc1N(C)C`, the INHIBITION is 33.15%.
Take `Cc1sc(-n2cnnn2)c(C(=O)NC(C)C)c1C`: the INHIBITION is 21.2%.
Regarding `O=C(NCC(O)COc1ccccc1)Nc1nncs1` (stereo not drawn), the INHIBITION worked out at 53.1%.
With `Cn1cc(CCC(=O)N2C[C@@H]3CC[C@H]2CN(Cc2cccnc2)C3)cn1` the figure was 40.2%.
As to `c1coc(CNc2ncc3c(n2)C2(CCNC2)COC3)c1` (stereo not drawn), the INHIBITION amounted to 29.8%.
The figure for `Cc1cc2c(=O)n3c(nc2s1)CCN(C(=O)c1ccnn1C)CC3` is -16.5%.
With `OC[C@@H]1CCCN1c1nccc(-c2c[nH]nc2-c2ccncc2)n1` the figure was -15.2%; with `CC(C)C(=O)N1CCCC([C@@H]2C[C@H](C(F)F)n3ncnc3N2)C1` (stereo partly drawn), 5.295%; with `COc1nn(C)c2c1CCCN(C(=O)c1ccsc1)C2`, -15.7%.
With `CCc1nc(CN2CCCC(NCc3cnc(C)s3)C2)no1` (stereo not drawn) the figure was 15.3%; with `CCC(Nc1ccc(Oc2ccc(C#N)cc2OC)cc1)C(N)=O` (stereo not drawn), 73.1%; with `Cc1cc(C)nc(NCCCC(=O)NCCn2ccc3ccccc32)n1`, 28.5%.
Take `CN(CCC(=O)N1CCCC(Cc2cccnc2)C1)Cc1cccnc1` (stereo not drawn): the INHIBITION was found to be 38.2%.
The figure for `CCS(=O)(=O)CCNCc1cc(O)c2cc(C)cc(C)c2n1` is 45.8%; for `Cc1noc(CN2Cc3ccccc3CC2c2nnc(C)o2)n1` (stereo not drawn) it is 20.2%.
In the case of `Cc1ccnc(NC(=O)c2ccc(Br)o2)c1`, the INHIBITION was -51.5%.
As to `CS(=O)(=O)Cc1noc(CN2CCN(c3ccccc3Cl)CC2)n1`, the INHIBITION came out at 45.7%.
Consider `Cc1ccc(CN2CCc3onc(C(=O)N4CCCC4)c3C2)o1`, for which the INHIBITION was 23.6%.
Take `Cn1cc(C(=O)CC2CCCN2C(=O)c2coc3ccccc23)cn1` (stereo not drawn): the INHIBITION was 3.15%.
As for `Fc1cnc(N2CC[C@@H]3O[C@H](COCc4ccccn4)CC[C@@H]32)nc1`, the INHIBITION worked out at -21.7%.
With `O=C(c1ccc2c(c1)OCO2)N1CCC(Nc2cccnn2)CC1` the figure was 31.9%.
With `Cc1n[nH]c(C)c1NC(=O)CN1CCCC1c1noc(C2CC2)n1` (stereo not drawn) the figure was 26.5%.
The figure for `O=C(NCc1ccccc1CN1CCC(O)CC1)Nc1ccncc1` is -8.19%; for `CC(=O)NCC(=O)N1CC[C@H](OCC2CC2)[C@@H]1Cc1cccnc1` it is 4.92%; for `Cc1cc(C)n(CC2CN(Cc3cccnc3)CCO2)n1` (stereo not drawn) it is 18.7%.
Take `O=C1NCC[C@]12CN(Cc1cccnc1)C[C@H]2c1ccccc1`: the INHIBITION worked out at -3.77%.
The figure for `CCc1nc(C2CCCN(C(=O)c3cccnc3O)C2)no1` (stereo not drawn) is 9.14%.
The figure for `CC(C)N1CCC2(CCN(C(=O)c3cccnc3)CC2)C1` is 15.4%; for `NC(=O)C1(CCCc2ccccn2)CCCN(Cc2ccncc2)C1` (stereo not drawn) it is 54.5%; for `Cc1ncc(C(=O)NC2CCN(CCOc3ccc(Br)cc3)CC2)s1` it is 88.6%.
As for `Cc1nnc2n1CCN(C(=O)c1ccn(-c3cccc(F)c3)n1)C2`, the INHIBITION worked out at -1.15%.
Regarding `Cc1ccc(C(=O)N2CC[C@H]3[C@H]2CCN3CC2CCOCC2)cc1F`, the INHIBITION was determined as 67.2%.
The figure for `CN1CCN(C(=O)c2ccc3c(c2)[nH]c(=O)n3C2CCCC2)CC1` is 58.2%.
With `Clc1ccccc1C1(c2ccnc(CC3CC3)n2)CCNCC1`, the INHIBITION was determined as 43.5%.
The figure for `O=C(Cc1cn2ccsc2n1)N1CCCC(n2cccn2)C1` (stereo not drawn) is -1.12%.
With `O=C(c1ccc2[nH]cnc2c1)N1CCC(Oc2cccnc2)CC1` the figure was 47.2%; with `Cc1cc(C(=O)NCC(O)c2c(Cl)cccc2Cl)nn1C` (stereo not drawn), 25.2%.
With `COc1ccccc1CN(Cc1nc(Cc2ccccc2)no1)C1CC1` the figure was 21.3%; with `CCc1n[nH]c(C2CN(C(=O)c3cnc(C)nc3CC)CCO2)n1` (stereo not drawn), -49.5%; with `CCOC(=O)C1=NOC(Cc2cc(OC)c3c(c2)OCO3)C1` (stereo not drawn), 60%.
Take `O=c1[nH]c(CCN2CCCCC2Cn2cccn2)nc2ccccc12` (stereo not drawn): the INHIBITION is given as 36.1%.
With `CCC(C(=O)NCC1=CCN(C)CC1)c1ccccc1` (stereo not drawn) the figure was 8.7%; with `Cc1nnc(N2CCNCC2)c(C(N)=O)c1C`, 41.5%.
The figure for `Cc1ccc(CN(CCCN(C)C)Cc2cnc(C)n2C)o1` is 9.93%.
The figure for `O=C(NC[C@H]1OC[C@@H]2CN(Cc3ccco3)CC[C@@H]21)c1cccnc1` is 8.03%; for `Fc1ccc(-c2n[nH]cc2CNCCn2cccn2)cc1` it is 77.6%; for `Cc1ccc(-c2cc(C(=O)NCCC3=CCCCC3)[nH]n2)o1` it is 49.9%.
Take `Fc1cnc(N2CCCC3(CN(Cc4cccs4)CCO3)C2)nc1` (stereo not drawn): the INHIBITION was 32.5%.
With `COCCNC(=O)C[C@@H]1COC[C@H]2CN(C(=O)C3CCOCC3)C[C@@H]12` the figure was 69.3%.
The figure for `Cc1c(C2=NS(=O)(=O)N(C)C(C(=O)Nc3ccc(Br)cc3)=C2)cnn1C` is 49.9%; for `COc1ccccc1N1CC(NC(=O)c2cc(C(C)C)nn2C)CC1=O` (stereo not drawn) it is 69.4%.
In the case of `CCCn1nnnc1COC(=O)C1Cc2cc(Cl)ccc2O1` (stereo not drawn), the INHIBITION amounted to 43.5%.
The figure for `CC1=N[C@@]2(CC[C@@H]3CN(C(=O)NCc4ccccc4C)C[C@@H]32)C(=O)N1` is 28.7%.
